# Bioassay records (PubChem)
# NCOA1 inh: SRC1 coactivator transcriptional activity inhibitors, primary screen, cell-based, luminescence; Nuclear receptor coactivator 1 (Homo sapiens), Q15788; HEK293 GAL4-SRC1 luciferase reporter; inhibition, % at 3.6 µM; 360,000 tested, 0.12% active;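 active = inhibition above the campaign mean plus 3 SD, with each screening campaign given its own cutoff, cut at about 60% in these data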;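 also: 0% = DMSO treated cells and 100% = gossypol at 36 µM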
# NCOA2 inhibitor: inhibition of GAL4-SRC2 driven luciferase reporter, primary screen, SRC2 inhibitor project, cell-based, luminescence; Nuclear receptor coactivator 2 (Homo sapiens), Q15596; HEK293 GAL4-SRC2 luciferase reporter; inhibition, % at 9 µM; 370,000 tested, 0.17% active;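 active = inhibition above the mean inhibition of all tested compounds plus 3 SD, set per campaign, cut at about 52% in these data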;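 also: 0% = DMSO treated cells and 100% = cells given Gossypol at 36 µM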
# NR2F2 inh: NR2F2 transcriptional activity inhibitors, primary screen, cell-based, luciferase reporter, HEK293T, luminescence | COUP transcription factor 2 (Homo sapiens), P24468 | HEK293T NGFI-A luciferase reporter | inhibition, % at 8.6 µM | 370,000 tested, 0.7% active | AID 686940, 2013;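 active = inhibition above a per-plate cutoff, mean inhibition of test wells between control levels plus 3 SD, cut at about 38% in these data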;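 also: cells cotransfected with COUP-TFII expression vector driving the NGFI-A reporter; 0% = median of COUP-TF2 test wells and 100% = reporter-only cells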
# Target sequence (P24468 whole entry, looked up): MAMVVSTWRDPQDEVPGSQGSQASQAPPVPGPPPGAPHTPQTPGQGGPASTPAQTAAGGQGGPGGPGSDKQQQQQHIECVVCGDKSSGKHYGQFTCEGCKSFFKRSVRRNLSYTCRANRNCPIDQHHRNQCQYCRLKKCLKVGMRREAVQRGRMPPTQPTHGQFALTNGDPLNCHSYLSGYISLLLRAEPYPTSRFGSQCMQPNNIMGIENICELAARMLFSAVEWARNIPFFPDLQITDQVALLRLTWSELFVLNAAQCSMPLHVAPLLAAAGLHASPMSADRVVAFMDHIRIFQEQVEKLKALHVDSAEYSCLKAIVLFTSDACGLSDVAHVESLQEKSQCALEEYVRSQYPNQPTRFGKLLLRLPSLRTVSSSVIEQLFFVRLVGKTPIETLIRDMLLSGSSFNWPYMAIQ
# NCOA3 inh: SRC3 coactivator transcriptional activity inhibitors, primary screen, cell-based, luminescence; AID 588352, 2011; 360,000 tested, 0.17% active; inhibition, % at 3.6 µM; HEK293 GAL4-SRC3 luciferase reporter;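 active = inhibition above a per-campaign cutoff, the mean of all compounds plus 3 SD, cut at about 60% in these data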;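 also: 0% = DMSO-treated cells and 100% = gossypol-treated cells at 36 µM; higher means less SRC3-driven luciferase light from the GAL4 reporter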
# NR5A2 inv ag: LRH-1 (NR5A2) inverse agonists, primary screen, cell-based, luminescence, HEK293T, StAR-luciferase reporter | 360,000 tested, 0.13% active | inhibition, % at 3.6 µM | LRH-1 transfected, 24 h | Nuclear receptor subfamily 5 group A member 2 (Homo sapiens), O00482;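 active = inhibition above the mean inhibition of all tested compounds plus 3 SD, cut at about 73% in these data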;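 also: 0% = DMSO wells and 100% = reporter-only cells lacking LRH-1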
# Gal4-VP16 ctr: Gal4-VP16 luciferase reporter inhibitors, counter-screen for COUP-TFII antagonist project, cell-based, luminescence, HEK293 | shares compounds with NR2F2 inh | 2,500 tested, 25% active | AID 687007, 2013 | inhibition, % at 8.5 µM; in the data active = inhibition above about 13%
# COUP-TFII conf: NR2F2 transcriptional activity inhibitors, confirmation, cell-based, luciferase reporter, HEK293, triplicate; HEK293 NGFI-A luciferase reporter, luminescence; 2,500 tested, 45% active; shares compounds with NR2F2 inh; inhibition, % at 8.5 µM; AID 687008, 2013;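 active = mean inhibition over three repeats above a set limit taken from the earlier primary screen, cut at about 38% in these data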;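 also: 100% = cells given the luciferase reporter alone without the COUP-TF2 vector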
# * hit, by the source's call; x = not tested or not shown. In the library only some 0.81% were active in any assay of this set; here they are far more common.
SMILES,NCOA1 inh,NCOA2 inhibitor,NR2F2 inh,NCOA3 inh,NR5A2 inv ag,Gal4-VP16 ctr,COUP-TFII conf
CC(C)(C)c1ccc(NC(=O)c2cc(C3CCCN(S(=O)(=O)c4cccc5cccnc45)C3)on2)cc1 (stereo not drawn),4.8,-6.2,-11.1,14.3,1.3,x,x
O=C(Nc1ccc(S(=O)(=O)N2CCCCC2)cc1)c1ccc(CN2CCc3ccccc3C2)cc1,16.1,16.2,70.0*,-3.1,59.9,17.7*,80.2*
COCC1CCN(C(=O)c2cc(COc3ccc(F)cc3Cl)on2)C1 (stereo not drawn),-17.3,-21.9,-11.5,-55.8,-48.6,x,x
Cc1ccc(-c2nc(-c3ccccn3)no2)cc1,50.7,74.9*,71.8*,57.3,42.5,60.3*,78.5*
Cc1csc(SCC(=O)c2cc(C)n(Cc3cccs3)c2C)n1,28.9,36.2,67.2*,42.8,27.8,37.2*,79.6*
CCc1ccc(NC(=O)C2=CC(c3ccc(OC)c(OC)c3)=NS(=O)(=O)N2C)cc1,-4.3,11.5,38.2*,6.9,20.7,-2.2,25.9
O=c1c2ccccc2oc2cc(C#CC3(O)CCCCC3)ccc12,65.0*,50.0,69.1*,62.3*,53.3,5.3,66.5*
O=C1NC(Cc2ccccc2)c2nc3ccc(Cl)cc3c(=O)n2-c2cc3ccccc3cc21 (stereo not drawn),4.3,10.8,-11.5,-12.3,-14.6,x,x
CCOc1ccccc1/C=N/NC(=O)c1c(C)nc2ccc(Br)cn12,6.0,-0.5,5.0,-16.8,7.5,x,x
Cc1cccc(-n2ncc3c2CCCC3NC(=O)c2cccs2)c1C (stereo not drawn),2.7,5.5,43.8*,6.5,-3.8,-2.0,25.2
O=C(C1CC1)N1CCc2cc(Br)c(S(=O)(=O)NCCCN3CCCCC3)cc21,x,-23.4,-1.8,x,x,x,x
COc1cccc(N2CCN(CC(=O)NCc3cccc(OC)c3OC)CC2)c1,x,13.4,2.3,x,x,x,x
O=C(NCc1ccccc1)[C@]1(C(F)(F)F)C[C@H](CCc2ccccc2)CCCO1,-22.4,-6.1,-3.3,8.0,-30.1,x,x
N#Cc1cc2c(nc1SCC(=O)N1CCOCC1)CCCCC2,57.0,22.7,53.5*,64.6*,59.5,55.0*,77.0*
O=C(/C=C/Nc1ccccc1Br)c1ccccn1,43.3,81.1*,68.5*,59.3,41.6,61.2*,79.6*
CCOc1ccc(NC(=O)CN2CCCN(c3ccc(OC)cc3)CC2)cc1,x,-20.2,0.0,x,x,x,x
CC(C)OCCCNc1ncnc2c1[nH]c1ccccc12,5.1,4.1,65.9*,6.9,13.0,-33.8,37.2
O=C(CCCN1C(=O)/C(=C/c2ccccc2Cl)SC1=S)NNC(=O)c1ccc(Cl)cc1Cl,27.4,80.6*,71.7*,33.6,2.8,39.3*,41.7*
COCCNc1nc(NCc2cccc(OC)c2)c2sccc2n1,-20.6,-3.0,18.9,-15.8,8.4,x,x
Cc1nn(C)c(C)c1NC(=O)COc1ccc(Cl)cc1Br,3.6,13.1,51.2*,22.9,24.8,4.1,50.4*
Cc1cc(Cl)c(S(=O)(=O)N2CCN(c3ccccn3)CC2)cc1OCC(=O)NC1CCCCC1,11.7,34.1,42.9*,11.5,6.2,1.4,7.2
COc1cccc(-c2cnc(C(O)c3c(C)cccc3C)[nH]2)c1 (stereo not drawn),-15.7,-17.3,-7.6,1.2,2.8,x,x
O=C(NCc1cccc(Cl)c1)c1cc(COc2ccc3ncccc3c2)on1,18.7,-2.9,68.0*,27.7,17.2,0.4,55.1*
CC[N+](CC)(CC)CCCCOc1ccc2c(c1)C(=O)c1cc(OCCCC[N+](CC)(CC)CC)ccc1-2,7.7,-19.6,-30.6,17.9,12.4,x,x
COCC1CCN(C(=O)c2cc(COc3cccc4cnccc34)on2)CC1,23.8,37.5,53.0*,43.3,24.5,-3.9,36.6
SMILES,NCOA1 inh,NCOA2 inhibitor,NR2F2 inh,NCOA3 inh,NR5A2 inv ag,Gal4-VP16 ctr,COUP-TFII conf
O=C(CSc1nnc(Cn2nnc3ccccc32)o1)N(Cc1ccc(Cl)cc1)c1ccccc1,25.1,18.1,71.7*,33.7,20.4,3.5,67.0*
COCCNc1nc(NCc2ccc(C(C)C)cc2)c2sccc2n1,19.4,3.4,38.1*,9.8,7.4,1.0,22.0
COc1ccc(Nc2nc(N3CCCCC3)c3ccccc3n2)cc1,12.1,13.3,37.9*,5.2,9.7,-1.0,9.5
O=C(NCC1CCN(C(=O)C(=O)c2cc3ccccc3o2)CC1)c1cc(C(F)(F)F)cc(C(F)(F)F)c1,x,28.4,2.6,x,x,x,x
CCN1CCN(c2cc(C)c3cc(NC(=S)N4CC(C)CC(C)C4)ccc3n2)CC1 (stereo not drawn),-3.4,-31.6,-11.0,8.2,-1.4,x,x
CC(=O)Nc1ccc(SCC(=O)c2cc(C)n(Cc3cccs3)c2C)cc1,44.3,30.6,66.8*,39.4,52.9,12.1,73.2*
COc1ccccc1Cn1c(C)nc2ccccc21,10.5,2.0,-14.0,-6.5,-13.3,x,x
Cc1nc2ccccc2n1Cc1ccc(Cl)cc1,-13.5,26.6,60.6*,13.3,46.6,1.3,38.8*
CC1CCCC=CC2CC(OC(=O)CN(C)C)CC2C(O)C=CC(=O)O1 (stereo not drawn),0.1,2.6,51.1*,51.4,36.8,16.5*,16.3
N#Cc1cc2c(nc1SCC(N)=O)CCCCC2,-82.5,-42.9,-26.6,-41.9,-102.5,x,x
CCC(C)Oc1ccc(C(=O)Nc2ccc(CN3CCOCC3)cc2)cc1 (stereo not drawn),5.0,7.1,40.0*,7.9,-4.5,-15.9,12.3
CC(C)(C)c1ccc(/C=N/Nc2ccc(C(=O)O)cc2)cc1,48.5,26.4,70.2*,64.1*,57.4,-21.6,69.5*
C/C(=N\NC(=O)Cc1cccs1)c1ccco1,x,-12.2,-17.1,x,x,x,x
O=C(COc1ccc(Br)cc1Br)NC1CCCC1,-53.1,17.0,47.2*,-35.1,-22.9,-122.6,-3.1
Cn1nnnc1SCc1csc(C2C(C#N)=C(N)OC3=C2C(=O)CCC3)c1 (stereo not drawn),14.2,-15.2,3.1,11.9,9.2,x,x
c1ccc(-c2ccc(-c3nc(-c4ccccn4)no3)cc2)cc1,55.6,66.8*,63.5*,66.4*,47.8,70.9*,87.8*
CC1(c2nnnn2-c2ccc3c(c2)OCCO3)CCC(=O)N1CCOc1ccccc1 (stereo not drawn),x,8.9,6.6,x,17.7,x,x
